The values below come from PubChem BioAssay AID623868 (Vanderbilt High Throughput Screening Facility, 2012).

The structures appear in SMILES notation. Screen size: about 2,100 compounds; about 760 (36%) were called active. The list is a sample of the results. Values without a mark were called inactive.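 The calls were made as follows: active = thallium-flux fluorescence traces judged by eye to show enhanced or reduced glutamate response, manual score 1 or -1, so both directions (some results past the limit were not filed as active); inactive = the rest, including fluorescent or raised-baseline compounds.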

The assay in a line: thallium influx changes without GIRK channels – cell-based, HEK-293 rmGlu8, no GIRK, thallium flux, counter-screen for GIRK activator project, confirmation (AID 623868).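 Also: extra codes mark interference with 3 for fluorescent and 4 for baseline rise.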 The following applies: thallium flux fluorescence, at 10 µM, actives lie on both sides, codes: 1 enhancer, -1 blocker, 0 none, thallium stimulus containing EC20 glutamate.
Turning to `O=C(COc1ccc(Cl)cc1Cl)NNC(=S)Nc1ccc(F)cc1`, the manual score is 1 (active).

With `Cc1sc2nc(C3CC3)nc(SCC(=O)N3CC(=O)Nc4ccccc43)c2c1C`, the manual score was 1 (active).

For `Cc1ccc(C)c(C(=O)c2c(C)nc3sccn23)c1`, the manual score was 0.

As for `Cn1c(C(=O)OC(C(=O)NC2CCCCC2)c2ccncc2)cc2sccc21` (stereo unspecified), the manual score is 0.

Take `Cc1cc([N+](=O)[O-])ccc1-c1ccc(C2Nc3ccccc3C(=O)N2O)o1` (stereo unspecified): the manual score is 1 (active).

With `c1cn(C23CC4CC(CC(C4)C2)C3)cn1`, the manual score is 0.5.

With `CCOc1ccccc1NC(=O)CSc1nnc(-c2ccco2)n1Cc1ccco1`, the manual score is -1 (active).

For the compound `CCOC(=O)c1cccc(NC(=O)CSc2nnc(-c3cccnc3)n2C)c1`, the manual score is -1 (active).

In the case of `CCn1c(NC(=S)Nc2ccccc2)nc2ccccc21`, the manual score is 1 (active).

`CN(c1ccccc1)S(=O)(=O)c1ccc(NC(=S)NC(=O)c2ccccc2)cc1`: the manual score is 0.

With `O=C(N/N=C\c1cc(Br)c(Br)o1)c1cncc(Br)c1`, the manual score is 1 (active).

As for `Cc1ccc(-c2csc3ncnc(N4CCN(C(=O)c5ccccc5)CC4)c23)cc1`, the manual score is 0.

Take `COC(=O)c1cc(OC)c(OC)cc1NC(=O)Nc1ccc(OC)cc1OC`: the manual score is 0.

On to `O=C(NC(=S)N(CCCCO)C1CCCCC1)c1sc2ccccc2c1Cl`, for which the manual score is 1 (active).

Regarding `O=C(NN=C1c2ccccc2-c2ccccc21)c1ccccc1Br`, the manual score was 1 (active).

`O=C(Nc1ccc(F)cc1)c1cccc2c1C(=O)N(Cc1ccccn1)C2`: the manual score was 0.

In the case of `COc1ccc(NC(=O)CSc2nnc(-c3ccccn3)n2Cc2ccco2)cc1OC`, the manual score is 0.

On to `O=c1cc(Cn2ccnc2)c2cc3c(cc2o1)CCC3`, for which the manual score was 0.

As for `COc1ccc(C/C(C)=N/NC(=S)Nc2ccccc2)cc1`, the manual score is 1 (active).

Consider `O=[N+]([O-])c1ccc(/C=N/NC(=S)Nc2ccccc2F)o1`, for which the manual score was 1 (active).

Consider `O=C(NCc1ccccc1)C(=O)Nc1nc(C23CC4CC(CC(C4)C2)C3)cs1`, for which the manual score is 0.

As for `COc1cc(C)nc(N(Cc2ccccc2)S(=O)(=O)c2ccccc2)n1`, the manual score is 0.

For `COc1cc(CNCCc2c[nH]c3ccccc23)ccc1OCc1ccc(F)cc1`, the manual score was 0.

As for `O=C(NC(=S)Nc1cccc(Cl)c1N1CCCCC1)c1ccco1`, the manual score is 1 (active).

As for `Cc1cc(C(=O)CSc2nnc(-c3ccncc3)n2-c2ccccc2)c(C)n1C`, the manual score is 0.

As to `Cc1ccc(C2C3=C(NCCN=C3c3ccccc3)C(=O)N2c2ccccc2)cc1` (stereo unspecified), the manual score is 0.

In the case of `CC(=O)Oc1ccc2c(c1)Oc1cc(OC(C)=O)ccc1C21OC(=O)c2ccccc21`, the manual score was 3.

On to `O=C(NNC(=O)c1cc(-c2ccccc2)n(-c2ccccc2)n1)c1cccc([N+](=O)[O-])c1`, for which the manual score was 1 (active).

On to `CCc1ccc(/C=C/C(=O)C2C(=O)c3ccccc3C2=O)cc1`, for which the manual score was 1 (active).

`Cc1ccc(C)n1-c1ccc(C(=O)NN)cc1`: the manual score was 0.

For the compound `Cc1cnc(NC(=O)CSc2nc3ccccc3c(=O)[nH]2)s1`, the manual score was 0.

In the case of `Cc1csc(NC(=O)C(Cc2ccccc2)n2cccc2)n1` (stereo unspecified), the manual score is 0.

Consider `CCCn1nnc(NC(=O)COc2ccc(C3CCCCC3)cc2)n1`, for which the manual score is 0.

On to `CCc1cc(C(=O)NNC(=S)Nc2cccc(C)c2)cs1`, for which the manual score is 1 (active).

Turning to `CCCN(CCC)CCCOC(=O)c1ccc(Cl)cc1Cl`, the manual score is 0.

Turning to `CN(C)CCNC(=O)c1cc2c(s1)-c1ccccc1OC2`, the manual score is 0.

As for `CCOc1ccccc1Nc1nnc(Cc2ccccc2Cl)c(=O)[nH]1`, the manual score was 0.

On to `CC(C)CC(=O)NC(=S)N(Cc1ccccc1)Cc1ccccc1`, for which the manual score was 1 (active).

As for `CCOC(=O)C(C)Sc1nc2c(cnn2-c2ccc(C)cc2)c(=O)[nH]1` (stereo unspecified), the manual score is 0.

For the compound `Cc1cc(NC(=O)CSc2nc(C3CC3)nc3sc(C)c(C)c23)no1`, the manual score is 1 (active).

On to `CC(C)CNC(=S)Nc1ccc(Oc2ccccc2)cc1`, for which the manual score is 0.

Take `CN(Cc1ccccc1)C(=S)NC(=O)c1ccc(-c2ccccc2)cc1`: the manual score is 1 (active).

Regarding `O=C(CSc1nc2ccccc2[nH]1)NC1CCCc2ccccc21` (stereo unspecified), the manual score was 0.

Regarding `C/C(=N/NC(=O)c1ccncc1)c1cc2ccc(O)cc2oc1=O`, the manual score is 0.

As to `N#C/C(=C/C=C/c1ccccc1)C(=O)Nc1ccccc1`, the manual score is 0.

Take `CC1CCCC(NC(=S)Nc2ccc(SC(F)F)cc2)C1C` (stereo unspecified): the manual score was 0.

Regarding `COc1cccc(NC(=O)C(Sc2nc3ccccc3c(=O)n2CC(C)C)c2ccccc2)c1` (stereo unspecified), the manual score is 1 (active).

As to `N#CC(C#N)=C1C=C2C=C(N3CCCCC3)CCC2CC1` (stereo unspecified), the manual score was 3.

Turning to `CCOC(=O)C(CC)Sc1nnc(COc2ccc(C)cc2)n1-c1ccccc1` (stereo unspecified), the manual score was 3.

Regarding `CCC(=O)n1nc(-c2cccnc2)nc1NCc1ccc(OC)cc1`, the manual score was -1 (active).

Consider `CCOP(=O)(c1ccccc1)c1nc(-c2ccccc2C)oc1N1CCCCC1` (stereo unspecified), for which the manual score is 0.

With `O=C(NC(=S)Nc1ccccc1N1CCOCC1)c1ccco1`, the manual score was 1 (active).

In the case of `Cc1cc(C(=O)OCC(=O)Nc2ccc(F)cc2)c(C)o1`, the manual score was 0.

For the compound `N/C(=N/O)c1nc(N2CCCC2)nc(N(c2ccccc2)c2ccccc2)n1`, the manual score was 0.

Take `O=S(=O)(Nc1cc(Sc2cccc3cccnc23)c(O)c2ccccc12)c1ccc(F)cc1`: the manual score is 0.

As to `Fc1cccc(-n2c(-c3ccco3)nc3nc4ccccc4nc32)c1`, the manual score was 0.

Regarding `CC1CCC/C(=N\NC(=O)COc2ccc(Cl)cc2Cl)C1` (stereo unspecified), the manual score was 0.

For the compound `Cc1cc(CC(C)C)n(-c2nc3ccccc3c(=O)n2OCC(N)=O)n1`, the manual score is 0.

In the case of `O=C(NC(=S)Nn1cnc2c(cnn2-c2ccccc2)c1=O)c1ccc(Oc2ccccc2)cc1`, the manual score was 1 (active).

For `CCCCn1c(NC(=O)c2ccccc2Cl)c(C#N)c2nc3ccccc3nc21`, the manual score was 0.

On to `CNC(=S)N/N=C/c1ccc(C(C)C)cc1`, for which the manual score was 1 (active).

Regarding `Oc1[nH]c2c(Cl)cc(Cl)cc2c1N=NC(=S)NCC1CCCO1` (stereo unspecified), the manual score is 1 (active).

Turning to `CCc1ccc2c(c1)c(N=NC1=NC(=O)CS1)c(O)n2C`, the manual score is 1 (active).

Regarding `Fc1ccc(NC(=S)NCc2ccccc2Cl)cc1`, the manual score is 0.

Turning to `COCCCNc1c2c3c(cccc3[nH]c1=O)C(=O)c1ccccc1-2`, the manual score is 3.

Turning to `COc1ccc2occ(C(=O)c3ccc(N=C(C)N(C)C)cc3)c2c1`, the manual score was 0.

Regarding `Cc1ccccc1Nc1nc2nonc2nc1N1CCOCC1`, the manual score is 0.

Regarding `O=C(COc1ccc(Br)cc1Cl)NC(=S)N1CCc2ccccc21`, the manual score is 0.

As to `O=C(NC(=S)N1CCN(c2ccc(F)cc2)CC1)C12CC3CC(CC(C3)C1)C2`, the manual score was 1 (active).

In the case of `Cc1cc2[nH]c(=O)c3ccccc3n2n1`, the manual score was 0.

Consider `Cc1ccc(NC(=S)N=Nc2c(O)n(C)c3ccc(S(=O)(=O)N4CCOCC4)cc23)cc1`, for which the manual score is 1 (active).

Turning to `Cc1cccc2c1nc(-c1ccccc1)n1cnnc21`, the manual score is 0.

With `CN(CCNC(=O)c1cc2c(=O)n(C)c3ccccc3c2n1C)Cc1ccccc1`, the manual score is 0.

In the case of `CCc1nc(SCC(=O)Nc2nnc(CC)s2)c2c(C)c(C)sc2n1`, the manual score is 1 (active).

With `C/C(N)=C(/C#N)C(=O)CSc1nc2cc(Cl)ccc2c(=O)n1-c1ccc(C)cc1`, the manual score is 1 (active).

For `O=C(NNc1ncc(C(F)(F)F)cc1Cl)c1c(Cl)cccc1Cl`, the manual score was 0.5.

As for `COc1cc(NC(=O)Cn2nnc(-c3ccccc3N)n2)cc(OC)c1`, the manual score is 0.

Turning to `CCc1cccc(NC(=O)CCSCCC(=O)Nc2cccc(CC)c2)c1`, the manual score was 0.

As for `COC(=O)c1c(NC(=O)CSc2nnc(-c3cccnc3)n2Cc2ccco2)sc(C)c1C`, the manual score is -1 (active).

Consider `CCN1CCCC1CNC(=O)C1CCN(Cc2nc(-c3cccc(Br)c3)oc2C)CC1` (stereo unspecified), for which the manual score is 0.

As to `S=c1[nH]nc(CSc2nc3ccccc3s2)n1C1CCCCC1`, the manual score was 1 (active).

`O=C(NC(=S)Nc1ccccc1N1CCOCC1)c1cccs1`: the manual score is 1 (active).

In the case of `COc1ccc(CN(CCC#N)C(=S)NC(=O)c2ccccc2)cc1`, the manual score is 1 (active).

Consider `CCOC(=O)c1ccc(NC(=O)N2CCN(Cc3cccc(F)c3)CC2)cc1`, for which the manual score is 0.

Turning to `COc1ccc2c(c1)Sc1ccccc1N2CCN(C)C`, the manual score was 0.

Turning to `CCNC(=S)Nc1nc2c(cc1C(=O)OCC)CCCC2`, the manual score is 1 (active).

`CCCC1COC(Cn2cncn2)(c2ccc(C)cc2)O1` (stereo unspecified): the manual score is 0.

Regarding `O=c1c2ccccc2nc(SCc2cn3ccsc3n2)n1-c1ccc(F)cc1`, the manual score is -1 (active).

Consider `CCOc1ccc(N2C(=O)CC(SC(=NC)Nc3ccc(F)cc3)C2=O)cc1` (stereo unspecified), for which the manual score was 0.

For the compound `COc1ccc(C(=O)NC(=S)NNC(=O)CCc2ccccc2)cc1`, the manual score was 1 (active).

For `Cc1ccc(C(=O)c2ccc(N3CCOCC3)c(F)c2)cc1`, the manual score is 0.

Consider `CC(=O)Nc1ccc(C(=O)CSc2nc3ccc(C)cc3[nH]2)cc1`, for which the manual score was 0.

Take `CCCCn1c(-c2csc3c2CCCC3)n[nH]c1=S`: the manual score was 0.

`CCCCn1nnc(NC(=S)NC(=O)c2ccc(-c3cccc(Cl)c3Cl)o2)n1`: the manual score is 1 (active).

For `CN(C(=O)c1cccnc1)c1nnc(-c2cnccn2)s1`, the manual score was 0.

Take `O=C(Nc1nnc(-c2ccc(Cl)cc2)o1)c1ccccc1Br`: the manual score is 1 (active).

For the compound `CC(C)(C)OC(=O)COc1cc(O)c2c(=O)cc(-c3ccccc3)oc2c1`, the manual score is 0.

As for `c1ccc(Cc2nnc(-c3ccccc3)o2)cc1`, the manual score is 0.

Take `Cc1cc(/C=c2/sc3nc4ccccc4n3c2=O)c(C)n1-c1ccccn1`: the manual score is 0.

In the case of `O=c1oc(-c2ccc(Br)o2)nc2ccccc12`, the manual score is 0.

On to `Cc1cccc(NC(=S)N/C(=N/S(=O)(=O)c2ccccc2)c2ccccc2)c1`, for which the manual score was 1 (active).

Consider `Cc1csc(NC(=S)Nc2cccc(Cl)c2)n1`, for which the manual score was 1 (active).

Take `CCOc1ccc(Br)cc1/C(C)=N\NC1=NCCN1`: the manual score was 0.

In the case of `O=C(Nc1ccccc1)c1ccccc1NS(=O)(=O)c1ccc(Cl)s1`, the manual score was 0.5.

For `CCN1CCN(C(=O)c2ccc3c(=O)n(C4CCCC4)c(=S)[nH]c3c2)CC1`, the manual score was 0.

Regarding `COC(=O)c1sc(N2C(=O)C(O)=C(C(=O)c3ccc(C)o3)C2c2ccc(F)cc2)nc1C` (stereo unspecified), the manual score is -1 (active).

As for `CCOCc1c(C(=O)OCC(=O)Nc2ccc(C)c(S(=O)(=O)N(C)C)c2)oc2ccccc12`, the manual score was 0.

On to `Cc1nccn1CCc1nc(N)nc(N)n1`, for which the manual score is 0.

Turning to `COc1c2occc2c(OC)c2c(=O)cc(C(F)(F)F)oc12`, the manual score is 0.

`Cc1ccccc1NC1=NC(=S)N(c2ccccc2)C12CCOC(C)(C)C2` (stereo unspecified): the manual score was 1 (active).

For the compound `CCOC(=O)c1cc(-c2ccc(Cl)cc2)nc2c1c(C)nn2CCC#N`, the manual score was 0.
